Assay results: PubChem BioAssay (EPA / NIEHS)
Active and inactive are the calls of the source. The calls were made as follows: active = hit-call score of the fitted dose curve at least 0.9, where 1 is the maximum; inactive = score below 0.9.

What was measured:
[1] = ATG_CRE_CIS: Attagene CIS-FACTORIAL HepG2 Assay for human cAMP Responsive Element (CRE) binding protein 3 (AID 2282926); conditions: HepG2 CRE cis-reporter, Attagene multiplexed mRNA; actives raise or lower the signal
Method in brief: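 Liver-derived HepG2, transfected with a CRE-containing reporter panel, exposed 24 h; transcript levels sized and quantified by capillary electrophoresis of labelled amplicons; signal changes either way referenced to vehicle.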

[2] = target: CCAAT/enhancer-binding protein beta (Homo sapiens) (UniProt P17676); assay: ATG_C_EBP_CIS: Attagene CIS-FACTORIAL HepG2 Assay for human CCAAT/Enhancer Binding Protein (C/EBP) beta (AID 2282927); conditions: HepG2 Attagene cis-factorial transcription factor reporter; actives raise or lower the signal
Sequence of CCAAT/enhancer-binding protein beta (Homo sapiens) (P17676 whole entry, looked up): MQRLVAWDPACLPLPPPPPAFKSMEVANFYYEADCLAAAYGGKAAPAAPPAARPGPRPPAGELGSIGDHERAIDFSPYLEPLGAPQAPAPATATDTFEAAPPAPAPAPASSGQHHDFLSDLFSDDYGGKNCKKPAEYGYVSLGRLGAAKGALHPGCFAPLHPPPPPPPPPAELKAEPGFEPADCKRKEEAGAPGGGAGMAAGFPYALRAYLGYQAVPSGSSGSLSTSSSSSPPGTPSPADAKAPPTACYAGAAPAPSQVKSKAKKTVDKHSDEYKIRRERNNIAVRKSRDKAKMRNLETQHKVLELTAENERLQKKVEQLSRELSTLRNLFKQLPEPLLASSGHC
Method in brief: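 Transiently transfected HepG2 (MRTU library, endogenous TF-driven promoters); 24 h dosing; total RNA → oligo(dT) RT → PCR → 6-FAM primer extension → HpaI digest → CE; fit bidirectionally vs DMSO.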

[3] = ATG_CMV_CIS: Attagene CIS-FACTORIAL HepG2 Assay for human CMV (Internal Marker) (AID 2282928); conditions: HepG2 CMV promoter reporter, transcription factor profiling; actives raise or lower the signal;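 also: endpoint acts as a background internal control marker rather than a target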
Method in brief: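 Bidirectional fits against DMSO are applied to reporter mRNA, read by RT-PCR with capillary electrophoresis, from HepG2 cells exposed 24 h. The endpoint serves as an internal CMV background marker within the cis-factorial reporter panel.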

[4] = ATG_DR4_LXR_CIS: Attagene CIS-FACTORIAL HepG2 Assay for human Liver X Receptor (LXR), DR4 submotif (AID 2282929); conditions: HepG2 Attagene DR4 cis-reporter, mRNA transcription; actives raise or lower the signal
Method in brief: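 Total RNA from 24 h-treated, MRTU-transfected HepG2 cells underwent reverse transcription, PCR, fluorescent primer extension and restriction digestion before capillary electrophoresis. Both increases and decreases in reporter signal were fitted against DMSO.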

[5] = target: Aryl hydrocarbon receptor (Homo sapiens) (UniProt P35869); assay: ATG_Ahr_CIS: Attagene CIS-FACTORIAL HepG2 Assay for human Aryl Hydrocarbon Receptor (Ahr) (AID 2282930); conditions: HepG2 AhR cis-factorial reporter transcription; actives raise or lower the signal
Sequence of Aryl hydrocarbon receptor (Homo sapiens) (P35869 whole entry, looked up): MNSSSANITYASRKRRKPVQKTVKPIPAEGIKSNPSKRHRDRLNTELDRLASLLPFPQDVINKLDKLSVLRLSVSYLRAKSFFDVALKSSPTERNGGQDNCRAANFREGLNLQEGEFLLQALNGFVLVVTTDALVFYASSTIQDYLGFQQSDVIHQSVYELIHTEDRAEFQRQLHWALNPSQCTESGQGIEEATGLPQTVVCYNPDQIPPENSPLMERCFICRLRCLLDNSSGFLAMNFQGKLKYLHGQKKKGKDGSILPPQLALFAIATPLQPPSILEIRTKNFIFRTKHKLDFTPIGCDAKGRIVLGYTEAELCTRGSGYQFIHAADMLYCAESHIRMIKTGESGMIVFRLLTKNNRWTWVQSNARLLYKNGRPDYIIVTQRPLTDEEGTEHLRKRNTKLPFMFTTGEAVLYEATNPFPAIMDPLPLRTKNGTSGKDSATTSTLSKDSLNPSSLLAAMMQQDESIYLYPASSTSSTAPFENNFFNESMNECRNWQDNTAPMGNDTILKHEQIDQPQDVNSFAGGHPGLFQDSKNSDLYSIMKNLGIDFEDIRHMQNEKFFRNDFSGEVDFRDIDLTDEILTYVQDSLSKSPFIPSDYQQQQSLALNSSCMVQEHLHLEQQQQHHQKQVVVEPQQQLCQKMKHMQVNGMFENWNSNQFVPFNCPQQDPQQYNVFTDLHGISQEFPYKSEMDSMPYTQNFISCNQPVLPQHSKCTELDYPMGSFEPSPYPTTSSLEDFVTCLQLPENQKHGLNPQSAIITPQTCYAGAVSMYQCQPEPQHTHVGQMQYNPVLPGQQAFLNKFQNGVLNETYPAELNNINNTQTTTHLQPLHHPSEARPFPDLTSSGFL
Method in brief: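 Read-out: reporter mRNA quantified by RT-PCR with fluorescent primer extension and capillary electrophoresis. Human HepG2 liver cells carried transfected cis-promoter reporter units and were exposed to chemical for 24 h; gain or loss fitted relative to DMSO.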

[6] = ATG_AP_1_CIS: Attagene CIS-FACTORIAL HepG2 Assay for human Activator Protein 1 (AP-1) (AID 2282931); conditions: HepG2 Attagene cis-factorial AP-1 reporter mRNA; actives raise or lower the signal
Method in brief: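 HepG2, transient cis-reporter transfection; 24 h; readout RT-PCR/CE fluorescence; DMSO baseline, gain and loss fitted.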

[7] = ATG_BRE_CIS: Attagene CIS-FACTORIAL HepG2 Assay for human Bone Morphogenetic Protein (BMP) Response Element (BRE) (AID 2282933); conditions: HepG2 BMP response element reporter, Attagene transcription factor profiling; actives raise or lower the signal
Method in brief: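 Read-out: reporter mRNA induction quantified by RT-PCR and capillary electrophoresis after 24 h chemical exposure of transfected HepG2 cells. Endogenous factor activity on the BMP response element; gain or loss fitted against DMSO baseline.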

[8] = target: Transcription factor E2F1 (Homo sapiens) (UniProt Q01094); assay: ATG_E2F_CIS: Attagene CIS-FACTORIAL HepG2 Assay for human E2F Transcription Factor 1 (AID 2282935); conditions: HepG2 Attagene cis-reporter, E2F reporter RNA transcripts; actives raise or lower the signal
Sequence of Transcription factor E2F1 (Homo sapiens) (Q01094 whole entry, looked up): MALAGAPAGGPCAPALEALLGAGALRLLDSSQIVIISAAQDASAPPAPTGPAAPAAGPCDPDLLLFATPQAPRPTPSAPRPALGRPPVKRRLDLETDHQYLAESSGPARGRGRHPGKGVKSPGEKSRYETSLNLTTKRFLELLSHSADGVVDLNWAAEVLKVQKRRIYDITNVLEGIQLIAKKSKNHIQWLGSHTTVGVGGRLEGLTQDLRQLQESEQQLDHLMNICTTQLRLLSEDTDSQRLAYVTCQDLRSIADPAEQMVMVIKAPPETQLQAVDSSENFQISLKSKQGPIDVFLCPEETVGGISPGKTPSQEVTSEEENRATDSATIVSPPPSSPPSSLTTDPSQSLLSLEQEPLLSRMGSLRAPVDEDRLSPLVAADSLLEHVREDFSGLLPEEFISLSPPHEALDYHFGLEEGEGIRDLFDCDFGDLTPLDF
Method in brief: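 Liver-derived HepG2 cells expressing transfected promoter-driven reporter units received test chemical for 24 hours. Signal gains or losses were fitted bidirectionally against DMSO.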

[9] = ATG_E_Box_CIS: Attagene CIS-FACTORIAL HepG2 Assay for human Enhancer Box (E-box) (AID 2282936); conditions: HepG2 E-box cis-reporter transcription, actives raise or lower the signal
Method in brief: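 In this cell-based setup, HepG2 cells bearing transfected promoter-driven reporter units were exposed to chemicals for 24 h; reporter transcripts were amplified, 6-FAM-labelled, cut with HpaI and sized by capillary electrophoresis.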

[10] = ATG_M_61_CIS: Attagene CIS-FACTORIAL HepG2 Assay for M61 Transcription Factor (Internal Marker) (AID 2282937); conditions: HepG2 Attagene CIS-FACTORIAL M61 internal marker reporter; actives raise or lower the signal
Method in brief: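 Transfect HepG2 with MRTUs; dose 24 h; isolate RNA; reverse-transcribe with DNase I treatment; PCR-amplify, FAM-label and cut with HpaI for 2 h at 37 C; resolve by CE. Bidirectional fitting against DMSO.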

[11] = ATG_EGR_CIS: Attagene CIS-FACTORIAL HepG2 Assay for human Early Growth Response 1 (EGR1) (AID 2282938); conditions: HepG2 Attagene CIS-FACTORIAL EGR reporter mRNA; actives raise or lower the signal
Method in brief: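 After a 24 h treatment of transiently transfected HepG2 cells, total RNA was reverse-transcribed and reporter sequences PCR-amplified, labelled and run on capillary electrophoresis. Reporters sit under cis-regulatory promoters sensing endogenous factors.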

[12] = ATG_M_19_CIS: Attagene CIS-FACTORIAL HepG2 Assay for M19 Transcription Factor (Internal Marker) (AID 2282939); conditions: HepG2 Attagene CIS-FACTORIAL M19 internal marker reporter; actives raise or lower the signal
Method in brief: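 Readout: fluorescent reporter-transcript fragments by capillary electrophoresis after RT-PCR. Human HepG2 liver cells carried transfected MRTU constructs reporting endogenous transcription-factor activity; exposure 24 h. Gain or loss of signal fitted relative to DMSO.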

[13] = ATG_ERE_CIS: Attagene CIS-FACTORIAL HepG2 Assay for Estrogen Response Element (ERE) (AID 2282940); conditions: HepG2 ERE cis-reporter, Attagene RNA transcript; actives raise or lower the signal
Method in brief: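 Readout: reporter mRNA induction by RT-PCR, FAM-labelled primer extension, HpaI digestion and capillary electrophoresis, 24 h after dosing transfected HepG2 cells. Endogenous transcription factors act on cis-element-regulated reporters. Gain or loss fitted against DMSO.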

[14] = ATG_Ets_CIS: Attagene CIS-FACTORIAL HepG2 Assay for human Erythroblast Transformation Specific (ETS) (AID 2282941); conditions: HepG2 ETS cis-reporter transcription, actives raise or lower the signal
Method in brief: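 Endogenous transcription factor activity read as reporter mRNA via RT-PCR and capillary electrophoresis, with gain or loss fitted bidirectionally against DMSO. Human HepG2 liver cells, transiently transfected CIS reporter constructs, 24 h exposure.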

[15] = target: Hepatocyte nuclear factor 3-beta (Homo sapiens) (UniProt Q9Y261); assay: ATG_FoxA2_CIS: Attagene CIS-FACTORIAL HepG2 Assay for human Forkhead box A2 (FOXA2) (AID 2282942); conditions: HepG2 cis-reporter transcription factor activity, 24 h; actives raise or lower the signal
Sequence of Hepatocyte nuclear factor 3-beta (Homo sapiens) (Q9Y261 whole entry, looked up): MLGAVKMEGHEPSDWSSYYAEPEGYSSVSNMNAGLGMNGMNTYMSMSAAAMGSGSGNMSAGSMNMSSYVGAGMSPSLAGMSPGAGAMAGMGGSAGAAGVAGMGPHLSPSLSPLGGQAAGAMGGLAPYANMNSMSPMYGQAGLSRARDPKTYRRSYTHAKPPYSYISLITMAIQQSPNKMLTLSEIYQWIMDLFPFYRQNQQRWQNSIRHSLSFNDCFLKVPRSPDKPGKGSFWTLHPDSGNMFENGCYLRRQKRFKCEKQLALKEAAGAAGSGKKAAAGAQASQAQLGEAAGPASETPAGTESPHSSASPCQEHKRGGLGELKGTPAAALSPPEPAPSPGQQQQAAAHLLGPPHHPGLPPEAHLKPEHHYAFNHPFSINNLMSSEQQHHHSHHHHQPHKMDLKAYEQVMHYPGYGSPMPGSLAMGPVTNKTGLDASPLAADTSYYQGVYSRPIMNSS
Method in brief: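 24 h dosing of HepG2 bearing cis-reporter constructs; mRNA readout by RT-PCR/CE fluorescence; bidirectional fit, DMSO baseline.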

[16] = ATG_FoxO_CIS: Attagene CIS-FACTORIAL HepG2 Assay for human Forkhead box O (FoxO) (AID 2282943); conditions: HepG2 Attagene cis-reporter, FoxO element, mRNA; actives raise or lower the signal
Method in brief: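 Read-out: fluorescence of 6-FAM-labelled reporter cDNA fragments resolved by capillary electrophoresis. Transiently transfected HepG2 cells were dosed for 24 h; activity fitted in both directions relative to DMSO controls.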

[17] = ATG_GATA_CIS: Attagene CIS-FACTORIAL HepG2 Assay for human GATA Binding Protein (AID 2282944); conditions: HepG2 GATA cis-element reporter, Attagene multiplex mRNA; actives raise or lower the signal
Method in brief: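 Read-out: fluorescent reporter mRNA fragments resolved by capillary electrophoresis after RT-PCR. Human liver HepG2 cells carried transiently transfected cis-regulated reporter constructs; chemicals incubated 24 h; gain or loss of signal fitted relative to DMSO.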

[18] = ATG_GLI_CIS: Attagene CIS-FACTORIAL HepG2 Assay for human Zinc Finger Protein GLI1 (AID 2282945); conditions: HepG2, Attagene cis-factorial reporter mRNA, GLI element; actives raise or lower the signal
Method in brief: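 Transiently transfected HepG2 cells report endogenous transcription factor activity via cis-element-driven reporter units. After 24 h compound exposure, reporter mRNA was measured by RT-PCR with capillary electrophoresis; bidirectional fitting against DMSO baseline.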

[19] = ATG_AP_2_CIS: Attagene CIS-FACTORIAL HepG2 Assay for human Activator Protein 2 (AP-2) (AID 2282932); conditions: HepG2 AP-2 cis-reporter, Attagene transcription factor profiling; actives raise or lower the signal
Method in brief: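 Liver-derived HepG2 line, cis-reporter system measuring endogenous factors; 24 h dosing; reporter mRNA detected by fluorescent RT-PCR and capillary electrophoresis.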

[20] = target: Retinoic acid receptor alpha (Homo sapiens) (UniProt P10276); assay: ATG_DR5_RAR_CIS: Attagene CIS-FACTORIAL HepG2 Assay for human Retinoic Acid Receptor Alpha (RARE), DR5 submotif (AID 2282934); conditions: HepG2 Attagene cis-factorial RARE DR5 reporter, mRNA; actives raise or lower the signal
Sequence of Retinoic acid receptor alpha (Homo sapiens) (P10276 whole entry, looked up): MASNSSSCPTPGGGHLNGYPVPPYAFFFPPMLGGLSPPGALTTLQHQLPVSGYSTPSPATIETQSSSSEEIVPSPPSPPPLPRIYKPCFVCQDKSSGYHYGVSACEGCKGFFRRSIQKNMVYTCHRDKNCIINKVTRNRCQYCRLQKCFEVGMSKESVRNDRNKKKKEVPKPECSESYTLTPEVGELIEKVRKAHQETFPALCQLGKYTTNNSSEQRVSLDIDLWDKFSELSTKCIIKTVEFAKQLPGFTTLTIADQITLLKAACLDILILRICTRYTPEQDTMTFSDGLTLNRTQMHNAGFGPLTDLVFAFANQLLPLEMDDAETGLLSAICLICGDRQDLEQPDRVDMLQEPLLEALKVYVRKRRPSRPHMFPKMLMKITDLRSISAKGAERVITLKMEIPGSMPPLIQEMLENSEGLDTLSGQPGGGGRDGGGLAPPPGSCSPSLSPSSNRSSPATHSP
Method in brief: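 Read-out: DR5-driven reporter transcript measured by RT-PCR, 6-FAM primer extension, HpaI digest and capillary electrophoresis. Human HepG2 liver cells carry transiently transfected cis-element reporter constructs; dosing lasts 24 h. Gain or loss of signal fitted against DMSO baseline.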

Measured: AC50

c1ccc(CCCc2ccccn2)cc1
inactive: [1] | [2] | [3] | [4] | [5] | [6] | [7] | [9] | [10] | [11] | [12] | [13] | [14] | [15] | [16] | [17] | [18]
active: [8] 72.7 µM

NC(=O)c1ccccc1Cl
active: [1] 61.2 µM | [6] 27 µM | [9] 61.1 µM | [11] 67.2 µM | [18] 139 µM
inactive: [2] | [3] | [4] | [5] | [7] | [8] | [10] | [12] | [13] | [14] | [15] | [16]

Clc1sc(Cl)c(Cl)c1Cl
inactive: [1] | [2] | [3] | [4] | [5] | [6] | [19] | [8] | [9] | [10] | [11] | [12] | [13] | [15] | [18]

CC(=O)O[C@H](CC(=O)[O-])C[N+](C)(C)C
inactive: [1] | [2] | [3] | [4] | [5] | [6] | [7] | [8] | [9] | [10] | [11] | [12] | [13] | [14] | [16] | [17] | [18]

OCCOc1cccc(OCCO)c1
inactive: [1] | [2] | [3] | [4] | [5] | [7] | [20] | [8] | [9] | [10] | [11] | [12] | [16] | [17] | [18]

Cc1ccc(C(=O)O)o1
inactive: [1] | [2] | [3] | [4] | [5] | [6] | [7] | [8] | [9] | [10] | [12] | [15] | [17] | [18]

O=C(Oc1ccccc1)c1ccc(O)cc1
inactive: [1] | [2] | [3] | [4] | [5] | [19] | [7] | [20] | [8] | [9] | [10] | [11] | [12] | [14] | [15] | [16] | [17] | [18]

CC1CCC2CC1C2(C)C (configuration not stated)
inactive: [1] | [2] | [3] | [4] | [5] | [7] | [9] | [10] | [11] | [12] | [14] | [15] | [16] | [17] | [18]

CCCOCC(C)O (configuration not stated)
inactive: [1] | [2] | [3] | [4] | [5] | [6] | [20] | [9] | [10] | [11] | [12] | [14] | [15] | [16] | [17] | [18]

CCCc1c(OCCCOc2ccc(OCC(=O)O)cc2)ccc(C(C)=O)c1O
active: [3] 64.1 µM | [7] 137 µM | [11] 31.8 µM | [13] 365 nM
inactive: [1] | [2] | [4] | [5] | [6] | [9] | [10] | [12] | [14] | [15] | [17] | [18]

CCC(O)CO (configuration not stated)
inactive: [1] | [2] | [3] | [4] | [5] | [19] | [7] | [8] | [9] | [10] | [11] | [12] | [13] | [14] | [15] | [16] | [17] | [18]

CCC(C)(O)CCC=C(C)C (configuration not stated)
inactive: [1] | [2] | [3] | [4] | [5] | [19] | [7] | [8] | [9] | [10] | [11] | [12] | [13] | [14] | [15] | [16] | [18]

S=C(S)NCCNC(=S)S
inactive: [1] | [2] | [3] | [4] | [5] | [19] | [7] | [8] | [9] | [10] | [11] | [12] | [14] | [16] | [17] | [18]

O=C[C@@H](O)[C@H](O)[C@H](O)CO
inactive: [1] | [2] | [3] | [4] | [5] | [6] | [20] | [8] | [9] | [10] | [11] | [12] | [14] | [15] | [16]
